activity, negative = cell killing and Potency data for 20 compounds are collected here from PubChem BioAssay (NCATS).

Molecules are shown by their SMILES. Results filed as inconclusive are left out. Active and inactive are the calls of the source. Calls follow the shape of the dose curve; as a rule, active = well fitted inhibition curve with a large enough effect; inconclusive = small, poorly fitted or top-dose-only effect; inactive = flat fitted curve, though single readings scatter.
% is scaled to controls: 0 for no effect and ±100 for the full control effect; potency is read from the fitted curve at half-maximal effect.

A short description of the first test: Drug repurposing screens with cells derived from glioblastoma tumor samples (AID 1345199). Also: nearly all actives have a fitted effect of over 40% in size. Conditions: GBM patient neurospheres viability, ATP luminescence, 48 h; at 45.9 µM (top of the series); tumour line B. The method, boiled down: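 Four patient lines of CD133+ GBM neurospheres were screened at several concentrations; hits were retested in those lines plus three slower-growing GBM lines, using 48-hour treatment and ATP-based viability.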
Consider `CN=C(NC#N)NCCSCc1csc(N=C(N)N)n1`, for which the activity, negative = cell killing is -9.85% (inactive).

On to `c1ccc(-c2ccc(C(c3ccccc3)n3ccnc3)cc2)cc1` (centres undefined), for which the activity, negative = cell killing is -29.4% (inactive).

As for `C[C@]12CCC(=O)C=C1[C@@H]1C[C@@H]1[C@H]1[C@@H]3[C@@H]4C[C@@H]4[C@@]4(CCC(=O)O4)[C@@]3(C)CC[C@@H]12`, the activity, negative = cell killing is -20.2% (inactive).

`CCCCCCCCCCCCCCCCOP(=O)([O-])OCC[N+](C)(C)C`: the activity, negative = cell killing was -7.15% (inactive).

`CN(C)C(=S)SC(=S)N(C)C`: the activity, negative = cell killing is -2.75% (inactive).

Take `CN(C/C=C/c1ccccc1)Cc1cccc2ccccc12`: the activity, negative = cell killing was -26.7% (inactive).

On to `Cc1cccn2c(=O)c(-c3nnn[nH]3)cnc12`, for which the activity, negative = cell killing is -8.75% (inactive).

`CCN(CC)C(=O)/C(C#N)=C/c1cc(O)c(O)c([N+](=O)[O-])c1`: the activity, negative = cell killing was -9.02% (inactive).

For `CCOc1ccc2nc3cc(N)ccc3c(N)c2c1`, the activity, negative = cell killing was -17.9% (inactive).

For the compound `CCC(C(=O)OCCN(CC)CC)c1ccccc1` (centres undefined), the activity, negative = cell killing is -10.7% (inactive).

The same test, now with this note: GBM patient neurospheres viability, ATP luminescence, 48 h; at 45.9 µM (top of the series); tumour line D.
Take `CN=C(NC#N)NCCSCc1csc(N=C(N)N)n1`: the activity, negative = cell killing is 14.9% (inactive).

Take `C[C@]12CCC(=O)C=C1[C@@H]1C[C@@H]1[C@H]1[C@@H]3[C@@H]4C[C@@H]4[C@@]4(CCC(=O)O4)[C@@]3(C)CC[C@@H]12`: the activity, negative = cell killing is -9.23% (inactive).

On to `CCCCCCCCCCCCCCCCOP(=O)([O-])OCC[N+](C)(C)C`, for which the activity, negative = cell killing was -0.719% (inactive).

Take `CN(C)C(=S)SC(=S)N(C)C`: the activity, negative = cell killing was -2.32% (inactive).

With `O=C(N/N=C/c1ccccc1O)c1ccncc1`, the activity, negative = cell killing was 0.44% (inactive).

Turning to `CN(C/C=C/c1ccccc1)Cc1cccc2ccccc12`, the activity, negative = cell killing is -18.5% (inactive).

For `Cc1cccn2c(=O)c(-c3nnn[nH]3)cnc12`, the activity, negative = cell killing was -11.1% (inactive).

Consider `CCN(CC)C(=O)/C(C#N)=C/c1cc(O)c(O)c([N+](=O)[O-])c1`, for which the activity, negative = cell killing was 4.73% (inactive).

In the case of `CCOc1ccc2nc3cc(N)ccc3c(N)c2c1`, the activity, negative = cell killing is -30.3% (inactive).

For the compound `CCC(C(=O)OCCN(CC)CC)c1ccccc1` (centres undefined), the activity, negative = cell killing was 13.4% (inactive).

Staying with this test, now noted: GBM patient neurospheres viability, ATP luminescence, 48 h; at 46 µM (top of the series); tumour line A.
For `CN=C(NC#N)NCCSCc1csc(N=C(N)N)n1`, the activity, negative = cell killing was -18.5% (inactive).

On to `CN(C)C(=S)SC(=S)N(C)C`, for which the activity, negative = cell killing was -14.5% (inactive).

In the case of `Cc1cccn2c(=O)c(-c3nnn[nH]3)cnc12`, the activity, negative = cell killing is -23.8% (inactive).

As to `CCN(CC)C(=O)/C(C#N)=C/c1cc(O)c(O)c([N+](=O)[O-])c1`, the activity, negative = cell killing was -20% (inactive).

`CCOc1ccc2nc3cc(N)ccc3c(N)c2c1`: the activity, negative = cell killing is -14.8% (inactive).

As for `CCC(C(=O)OCCN(CC)CC)c1ccccc1` (centres undefined), the activity, negative = cell killing was -28.5% (inactive).

Staying with this test, now noted: GBM patient neurospheres viability, ATP luminescence, 48 h; at 46.1 µM (top of the series); tumour line C.
As to `CN=C(NC#N)NCCSCc1csc(N=C(N)N)n1`, the activity, negative = cell killing is -6.9% (inactive).

For the compound `Oc1c(I)cc(Cl)c2cccnc12`, the activity, negative = cell killing is -11.9% (inactive).

Regarding `C#C[C@]1(OC(C)=O)CC[C@H]2[C@@H]3CCC4=C[C@@H](OC(C)=O)CC[C@@H]4[C@H]3CC[C@@]21C`, the activity, negative = cell killing was -26.2% (inactive).

As for `C[C@]12CCC(=O)C=C1[C@@H]1C[C@@H]1[C@H]1[C@@H]3[C@@H]4C[C@@H]4[C@@]4(CCC(=O)O4)[C@@]3(C)CC[C@@H]12`, the activity, negative = cell killing is -0.55% (inactive).

As to `CCCCCCCCCCCCCCCCOP(=O)([O-])OCC[N+](C)(C)C`, the activity, negative = cell killing is -5.47% (inactive).

As for `C[n+]1c2cc(N)ccc2cc2ccc(N)cc21` (tested in a mixture with another compound), the activity, negative = cell killing was -16% (inactive).

In the case of `CN(C)C(=S)SC(=S)N(C)C`, the activity, negative = cell killing is -7.02% (inactive).

As to `C=C(CC)C(=O)c1ccc(OCC(=O)O)c(Cl)c1Cl`, the activity, negative = cell killing was 1.71% (inactive).

In the case of `Cc1c(C)n(CCN(C)C)c2ccc(C(=O)OCCN(C)C)cc12`, the activity, negative = cell killing was -23.7% (inactive).

In the case of `CN(C/C=C/c1ccccc1)Cc1cccc2ccccc12`, the activity, negative = cell killing was -27.1% (inactive).

Regarding `Cc1cccn2c(=O)c(-c3nnn[nH]3)cnc12`, the activity, negative = cell killing is -18.6% (inactive).

For `CCN(CC)C(=O)/C(C#N)=C/c1cc(O)c(O)c([N+](=O)[O-])c1`, the activity, negative = cell killing was 7.42% (inactive).

As to `CCOc1ccc2nc3cc(N)ccc3c(N)c2c1`, the activity, negative = cell killing was 1.93% (inactive).

For the compound `CCC(C(=O)OCCN(CC)CC)c1ccccc1` (centres undefined), the activity, negative = cell killing is 0.404% (inactive).

Still in this test, the particulars now being: GBM patient neurospheres viability, ATP luminescence, 48 h; tumour line A.
For the compound `CCCCOc1ccc(C(=O)CCN2CCCCC2)cc1`, the Potency was 4.47 µM (active).

On to `CC(=O)c1ccc2c(c1)N(CCCN1CCC(CCO)CC1)c1ccccc1S2`, for which the Potency is 11.2 µM (active).

For `Oc1c(I)cc(Cl)c2cccnc12`, the Potency is 17.8 µM (active).

Turning to `C#C[C@]1(OC(C)=O)CC[C@H]2[C@@H]3CCC4=C[C@@H](OC(C)=O)CC[C@@H]4[C@H]3CC[C@@]21C`, the Potency is 10 µM (active).

In the case of `c1ccc(-c2ccc(C(c3ccccc3)n3ccnc3)cc2)cc1` (centres undefined), the Potency was 3.55 µM (active).

Turning to `C[n+]1c2cc(N)ccc2cc2ccc(N)cc21` (tested in a mixture with another compound), the Potency was 35.5 µM (active).

Take `CN1CCN(CCCN2c3ccccc3Sc3ccc(S(=O)(=O)N(C)C)cc32)CC1`: the Potency is 7.94 µM (active).

As for `Cc1c(C)n(CCN(C)C)c2ccc(C(=O)OCCN(C)C)cc12`, the Potency was 10 µM (active).

As to `O=C(CCCN1CCC(O)(c2ccc(Br)cc2)CC1)c1ccc(F)cc1`, the Potency was 3.55 µM (active).
